The nature of assay [1]: qHTS assay to identify small molecule antagonists of the sonic hedgehog signaling (Shh) pathway (AID 1259369). Further: nearly all actives have a fitted effect of over 45% in size. Further: potency means the concentration at half of the fitted maximal effect. In short, it runs like this:
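NIH/3T3-derived Gli1-Luc reporter cells plated 4 h, dosed with compound, then stimulated with conditioned medium for 24 h at 37 C. Firefly luciferase luminescence read after 30 min with detection reagent at room temperature.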

In assay [2] the target is Estrogen receptor beta (Homo sapiens) (UniProt Q92731). In words: qHTS assay to identify small molecule agonists of the estrogen receptor beta (ER-beta) signaling pathway (AID 1259377; active means well fitted activation curve with a large enough effect in the signal ratio in the repeat runs, not every such curve was filed as active; the % refers to the signal ratio). In short, it runs like this: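 A UAS-controlled beta-lactamase reporter in ER-beta-UAS-bla HEK293T cells reports receptor activation. Compounds act for 16 hr at 37C in 2% charcoal-stripped serum, and a FRET substrate is read by fluorescence after 2 hours.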

The target is the same in assay [3]. In words: qHTS assay to identify small molecule antagonists of the estrogen receptor beta (ER-beta) signaling pathway (AID 1259378; active means well fitted inhibition curve with a large enough effect in the signal ratio in the repeat runs, not every such curve was filed as active; the % refers to the signal ratio; further: potency means the concentration at half of the fitted maximal effect). In short, it runs like this: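 Antagonist mode: compounds added to beta-lactamase reporter HEK293T ER-beta-UAS cells stimulated with E2 (1nM final), 16 hr at 37C. LiveBLAzer B/G FRET substrate, 2 hours room temperature, fluorescence read-out.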
Background: Quantitative high-throughput screening tests each substance at several concentrations.

Assay [4] can be described thus: qHTS assay to identify small molecule agonists of the androgen receptor (AR) signaling pathway in the presence of an antagonist - cell viability counter screen (AID 1259379; active means well fitted curve in the direction sought with a large enough effect in the repeat runs; an effect the other way counts as inactive or inconclusive; further: nearly all actives have a fitted effect of over 25% in size; further: potency means the concentration at half of the fitted maximal effect). In short, it runs like this: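 MDA-kb2 cells (MMTV-luciferase, AR/GR), 3,000/well, 5 h attachment, then 3.0 µM nilutamide (final) and compounds at 15 concentrations. Viability by CellTiter-Fluor fluorescence after 16 h at 37 °C, 0% CO2, in the reporter wells.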

Assay [5] in a line: qHTS assay to identify small molecule antagonists of the estrogen receptor beta (ER-beta) signaling pathway - cell viability counter screen (AID 1259382; active means well fitted curve in the direction sought with a large enough effect in the repeat runs; an effect the other way counts as inactive or inconclusive;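 further: HEK293T cells carrying ER-beta-UAS-bla reporter stimulated with estradiol; series mostly up to about 92 µM; nearly all actives have a fitted effect of over 55% in size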). A digest of the protocol:
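ER-beta-UAS-bla HEK293T cells in 2% charcoal-stripped FBS medium, treated with compound plus 1 nM 17-beta-estradiol for 16 h at 37C. Viability read by CellTiter-Glo luminescence after 30 min at room temperature in the same wells.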

Assay [6] addresses Estrogen receptor (Homo sapiens) (UniProt P03372). In words: qHTS assay to identify small molecule agonists of the estrogen receptor alpha (ER-alpha) signaling pathway in the presence of an antagonist (AID 1259383). Further: top concentration of the series differs between compounds; nearly all actives have a fitted effect of over 15% in size. A digest of the protocol: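 VM7Luc4E2 cells express endogenous full-length ER-alpha with an ERE-luciferase reporter and were hormone-deprived for 5 days. Compounds at 15 concentrations were added with 10.0nM ICI-182,780 for 22hr at 37C. Luminescence was read with ONE-Glo.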

A short description of assay [7]: qHTS assay to identify small molecule agonists or antagonists of the thyroid stimulating hormone receptor (TSHR) signaling pathway - wild type cell line counter screen (AID 1259384). A digest of the protocol: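 Counter screen in untransfected Hek293: compounds (15-point titration, triplicate) plus phosphodiesterase inhibitor Ro20-1724 added after 18 h plating; 30 min RT. Intracellular cAMP via competitive d2/cryptate immunoassay, 1 h incubation.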

For assay [8], the target named is Thyrotropin receptor (Homo sapiens) (UniProt P16473). In words: qHTS assay to identify small molecule antagonists of the thyroid stimulating hormone receptor (TSHR) signaling pathway (AID 1259385). Further: nearly all actives have a fitted effect of over 20% in size. Further: potency means the concentration at half of the fitted maximal effect. In short, it runs like this:
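Antagonist mode: compound-treated TSHR-expressing HEK293 cells were stimulated with 1.5 ng/mL TSH (final) in presence of Ro20-1724 for 30 min at RT. HTRF cAMP detection after 1 h; each compound tested at 15 concentrations, triplicate.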

The nature of assay [9]: qHTS assay to identify small molecule agonists of the estrogen receptor alpha (ER-alpha) signaling pathway in the presence of an antagonist - cell viability counter screen (AID 1259386; active means well fitted curve in the direction sought with a large enough effect in the repeat runs; an effect the other way counts as inactive or inconclusive;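 further: series mostly up to about 92 µM; cells exposed to compounds for 22 h at 37 °C before the viability read; nearly all actives have a fitted effect of over 30% in size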). A digest of the protocol:
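Cell viability in VM7Luc4E2 cells (endogenous full-length ER-alpha) measured by CellTiter-Fluor fluorescence in the same wells as the luciferase screen. Cells pre-cultured 5 days in charcoal-stripped serum, then treated 22 h with compounds at 15 concentrations plus 10.0nM ICI-182,780.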

Assay [10] has as its target Progesterone receptor (Homo sapiens) (UniProt P06401). In words: qHTS assay to identify small molecule agonists of the progesterone receptor (PR) signaling pathway (AID 1346784). Further: nearly all actives have a fitted effect of over 30% in size. In short, it runs like this:
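Agonist mode, quantitative HTS format in a HEK 293T line expressing a UAS-controlled beta-lactamase reporter; 16 hr compound exposure at 37C in 2% charcoal-stripped FBS, then LiveBLAzer B/G FRET fluorescence.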

Assay [11] has the same target. In words: qHTS assay to identify small molecule antagonists of the progesterone receptor (PR) signaling pathway (AID 1346795; active means well fitted inhibition curve with a large enough effect in the signal ratio in the repeat runs, not every such curve was filed as active; the % refers to the signal ratio). A digest of the protocol:
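HEK293T PR-UAS-bla reporter cells in charcoal-stripped serum (2%) received compound after a 6 hr settling period, followed by R5020 agonist at 1 nM final; 16 hr incubation preceded the FRET substrate step and fluorescence measurement.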

Assay [12] in a line: qHTS assay to identify small molecule antagonists of the progesterone receptor (PR) signaling pathway - cell viability counter screen (AID 1346798; active means well fitted curve in the direction sought with a large enough effect in the repeat runs; an effect the other way counts as inactive or inconclusive; further: series mostly up to about 92 µM; nearly all actives have a fitted effect of over 50% in size). A digest of the protocol:
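Same-well multiplex: after 16 hr at 37C with compound and R5020 stimulation, HEK293T cells carrying a UAS-bla reporter received LiveBLAzer substrate (2 hr RT), then CellTiter-Glo (30 min RT) for luminescent viability.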

Assay [13] is described as follows: qHTS assay to identify small molecule agonists of the progesterone receptor (PR) signaling pathway - cell viability counter screen (AID 1346799). Further: nearly all actives have a fitted effect of over 45% in size. A digest of the protocol:
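Counter screen for cytotoxicity: compound-treated PR-UAS-bla HEK293T cells (16 hr, 37C, 5% CO2) were assayed with CellTiter-Glo, luminescence measured after 30 min at room temperature.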

A short description of assay [14]: qHTS assay to identify small molecule antagonists of the TGF-beta/Smad signaling pathway - cell viability counter screen (AID 1346824; active means well fitted curve in the direction sought with a large enough effect in the repeat runs; an effect the other way counts as inactive or inconclusive; further: nearly all actives have a fitted effect of over 50% in size). In short, it runs like this: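 Cytotoxicity counter-screen run in the same wells as the beta-lactamase Smad reporter read: CellTiter-Glo luminescence after 30 min at room temperature. HEK 293T SBE-bla cells had 5 hr compound exposure at 37 C with TGF-beta1 (0.25 ng/mL stock).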

Assay [15] can be described thus: qHTS assay to identify small molecule agonists of the TGF-beta/Smad signaling pathway - cell viability counter screen (AID 1346829; active means well fitted curve in the direction sought with a large enough effect in the repeat runs; an effect the other way counts as inactive or inconclusive; further: top concentration of the series differs between compounds; nearly all actives have a fitted effect of over 45% in size). A digest of the protocol:
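Same-well cytotoxicity: CellTiter-Glo added after the 2 hr room-temperature beta-lactamase substrate step, luminescence measured 30 min later; cells had 5 hr of compound at 37 C.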

Assay [16] is described as follows: qHTS assay to identify small molecule agonists of the TGF-beta/Smad signaling pathway (AID 1346859; active means well fitted activation curve with a large enough effect in the signal ratio in the repeat runs, not every such curve was filed as active; the % refers to the signal ratio; further: series mostly up to about 77 µM). A digest of the protocol:
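Smad-responsive beta-lactamase reporter cells (HEK 293T) received compounds from DMSO stocks after overnight attachment, were incubated 5 hr, then treated 2 hr with FRET substrate before dual-emission fluorescence measurement (405 nm excitation).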

Assay [17] deals with Thyrotropin-releasing hormone receptor (Homo sapiens) (UniProt P34981). In words: qHTS assay to identify small molecule antagonists of the thyrotropin-releasing hormone receptor (TRHR) signaling pathway (AID 1346877; active means well fitted inhibition curve with a large enough effect in the repeat runs, not every such curve was filed as active; further: series mostly up to about 51 µM). In short, it runs like this: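 TRHR-expressing HEK293 cells loaded with calcium dye for 2 h at 37 C; compounds pre-incubated 5 min at room temperature before TRH challenge at 1 nM final. Intracellular calcium fluorescence read kinetically for 3 min; 15 concentrations in triplicate.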

Assay [18] has the same target. In words: qHTS assay to identify small molecule agonists of the thyrotropin-releasing hormone receptor (TRHR) signaling pathway (AID 1346891). Further: series mostly up to about 58 µM. A digest of the protocol: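 Agonist-mode calcium mobilisation screen: TRHR-transfected HEK293 cells cultured overnight (18 h), dye-loaded for 2 h at 37 °C, exposed to compounds, and monitored by fluorescence for 3 min.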
A short description of assay [19]: qHTS assay to identify small molecule agonists of the estrogen receptor beta (ER-beta) signaling pathway - cell viability counter screen (AID 1259380; active means well fitted curve in the direction sought with a large enough effect in the repeat runs; an effect the other way counts as inactive or inconclusive; further: nearly all actives have a fitted effect of over 30% in size; further: potency means the concentration at half of the fitted maximal effect). In short, it runs like this: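 ER-beta-UAS-bla HEK293T cells in medium with 2% charcoal-stripped FBS, pre-incubated 6 hr, then treated 16 hr at 37C. Cytotoxicity read in the same wells by CellTiter-Glo luminescence after 30 min at room temperature.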

The target in assay [20] is Androgen receptor (Homo sapiens) (UniProt P10275). In words: qHTS assay to identify small molecule agonists of the androgen receptor (AR) signaling pathway in the presence of an antagonist (AID 1259381). Further: nearly all actives have a fitted effect of over 15% in size. In short, it runs like this:
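MDA-kb2 cells carrying MMTV-luciferase (AR/GR responsive), 3,000 cells/well, co-treated with 3.0 uM nilutamide final. Compounds at 15 concentrations, 16 hr at 37C without CO2. Luciferase luminescence read after 30 min with ONE-Glo.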

Structures are written as SMILES. Values without a mark were called inactive. Records with an inconclusive call do not appear. Calls of active or inactive are those of the source. Unless noted, the call rests on the fitted dose curve.

Sequence of Estrogen receptor beta (Homo sapiens) (Q92731 whole entry, looked up): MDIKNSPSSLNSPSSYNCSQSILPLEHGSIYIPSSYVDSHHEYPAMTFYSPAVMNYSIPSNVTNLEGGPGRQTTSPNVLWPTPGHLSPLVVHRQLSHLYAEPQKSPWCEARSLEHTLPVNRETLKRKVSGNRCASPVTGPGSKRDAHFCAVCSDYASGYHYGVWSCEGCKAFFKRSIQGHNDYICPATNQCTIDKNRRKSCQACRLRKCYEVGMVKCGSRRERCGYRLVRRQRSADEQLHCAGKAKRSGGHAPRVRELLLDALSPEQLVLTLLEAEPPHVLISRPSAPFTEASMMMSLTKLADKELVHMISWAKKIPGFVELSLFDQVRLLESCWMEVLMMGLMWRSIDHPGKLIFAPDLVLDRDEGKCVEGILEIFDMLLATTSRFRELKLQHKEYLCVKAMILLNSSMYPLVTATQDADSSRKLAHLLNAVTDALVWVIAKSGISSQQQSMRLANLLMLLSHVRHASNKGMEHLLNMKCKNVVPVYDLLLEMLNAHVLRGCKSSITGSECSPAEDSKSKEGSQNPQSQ
Sequence of Thyrotropin receptor (Homo sapiens) (P16473 whole entry, looked up): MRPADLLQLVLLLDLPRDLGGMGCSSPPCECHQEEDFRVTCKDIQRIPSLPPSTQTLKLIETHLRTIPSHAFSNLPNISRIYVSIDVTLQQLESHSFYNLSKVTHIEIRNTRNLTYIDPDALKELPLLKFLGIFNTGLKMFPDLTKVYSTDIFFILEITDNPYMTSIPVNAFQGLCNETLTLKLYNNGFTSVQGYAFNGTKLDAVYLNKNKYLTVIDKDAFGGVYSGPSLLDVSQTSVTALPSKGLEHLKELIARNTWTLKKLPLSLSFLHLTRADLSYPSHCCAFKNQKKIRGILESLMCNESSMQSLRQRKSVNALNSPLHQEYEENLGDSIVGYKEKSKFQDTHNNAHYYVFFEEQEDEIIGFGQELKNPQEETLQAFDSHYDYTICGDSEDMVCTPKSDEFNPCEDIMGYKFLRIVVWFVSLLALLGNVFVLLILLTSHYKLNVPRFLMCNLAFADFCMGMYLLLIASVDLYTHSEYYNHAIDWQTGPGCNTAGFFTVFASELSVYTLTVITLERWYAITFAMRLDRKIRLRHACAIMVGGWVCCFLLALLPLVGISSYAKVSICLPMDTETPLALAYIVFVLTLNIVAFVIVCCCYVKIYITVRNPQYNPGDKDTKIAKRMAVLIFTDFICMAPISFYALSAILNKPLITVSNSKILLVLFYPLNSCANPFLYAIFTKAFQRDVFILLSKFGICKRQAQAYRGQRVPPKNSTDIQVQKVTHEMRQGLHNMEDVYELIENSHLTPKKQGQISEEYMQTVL
Sequence of Estrogen receptor (Homo sapiens) (P03372 whole entry, looked up): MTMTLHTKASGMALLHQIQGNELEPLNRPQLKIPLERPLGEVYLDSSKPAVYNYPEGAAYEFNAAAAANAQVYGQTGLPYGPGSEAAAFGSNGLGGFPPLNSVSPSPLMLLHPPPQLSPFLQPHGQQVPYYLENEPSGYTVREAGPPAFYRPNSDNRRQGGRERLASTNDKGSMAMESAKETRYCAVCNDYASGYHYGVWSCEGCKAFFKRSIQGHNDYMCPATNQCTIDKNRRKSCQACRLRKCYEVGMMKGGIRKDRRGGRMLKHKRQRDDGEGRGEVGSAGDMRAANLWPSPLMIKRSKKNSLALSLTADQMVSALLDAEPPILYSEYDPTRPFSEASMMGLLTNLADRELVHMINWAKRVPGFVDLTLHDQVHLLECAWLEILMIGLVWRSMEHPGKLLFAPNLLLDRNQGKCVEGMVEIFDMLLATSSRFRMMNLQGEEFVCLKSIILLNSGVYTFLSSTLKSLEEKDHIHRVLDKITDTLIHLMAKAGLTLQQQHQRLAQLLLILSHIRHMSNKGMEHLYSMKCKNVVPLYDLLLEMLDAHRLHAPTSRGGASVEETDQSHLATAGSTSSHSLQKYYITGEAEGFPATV
Sequence of Progesterone receptor (Homo sapiens) (P06401 whole entry, looked up): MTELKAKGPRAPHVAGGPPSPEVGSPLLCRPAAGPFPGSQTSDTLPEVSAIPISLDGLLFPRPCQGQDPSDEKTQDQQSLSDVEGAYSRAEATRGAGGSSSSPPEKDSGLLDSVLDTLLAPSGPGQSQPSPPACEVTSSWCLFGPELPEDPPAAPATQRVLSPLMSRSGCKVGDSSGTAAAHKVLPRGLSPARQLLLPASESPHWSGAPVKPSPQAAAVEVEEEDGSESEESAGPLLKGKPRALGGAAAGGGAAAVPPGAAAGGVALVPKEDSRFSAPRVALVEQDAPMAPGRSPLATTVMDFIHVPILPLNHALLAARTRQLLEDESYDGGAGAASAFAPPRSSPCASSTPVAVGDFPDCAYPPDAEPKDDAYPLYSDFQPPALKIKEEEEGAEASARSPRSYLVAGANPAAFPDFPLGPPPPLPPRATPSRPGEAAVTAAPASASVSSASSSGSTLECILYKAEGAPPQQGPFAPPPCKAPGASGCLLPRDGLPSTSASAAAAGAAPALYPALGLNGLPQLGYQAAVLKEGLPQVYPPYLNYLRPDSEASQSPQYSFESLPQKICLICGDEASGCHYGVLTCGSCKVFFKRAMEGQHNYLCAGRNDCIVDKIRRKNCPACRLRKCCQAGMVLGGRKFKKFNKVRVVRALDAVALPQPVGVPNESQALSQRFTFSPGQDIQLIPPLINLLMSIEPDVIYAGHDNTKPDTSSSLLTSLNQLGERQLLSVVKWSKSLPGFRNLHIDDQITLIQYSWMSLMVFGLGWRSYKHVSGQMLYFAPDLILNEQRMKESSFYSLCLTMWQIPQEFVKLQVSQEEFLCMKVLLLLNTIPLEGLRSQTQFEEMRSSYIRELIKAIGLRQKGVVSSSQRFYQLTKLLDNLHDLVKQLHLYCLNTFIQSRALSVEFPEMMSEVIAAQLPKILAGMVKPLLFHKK
Sequence of Thyrotropin-releasing hormone receptor (Homo sapiens) (P34981 whole entry, looked up): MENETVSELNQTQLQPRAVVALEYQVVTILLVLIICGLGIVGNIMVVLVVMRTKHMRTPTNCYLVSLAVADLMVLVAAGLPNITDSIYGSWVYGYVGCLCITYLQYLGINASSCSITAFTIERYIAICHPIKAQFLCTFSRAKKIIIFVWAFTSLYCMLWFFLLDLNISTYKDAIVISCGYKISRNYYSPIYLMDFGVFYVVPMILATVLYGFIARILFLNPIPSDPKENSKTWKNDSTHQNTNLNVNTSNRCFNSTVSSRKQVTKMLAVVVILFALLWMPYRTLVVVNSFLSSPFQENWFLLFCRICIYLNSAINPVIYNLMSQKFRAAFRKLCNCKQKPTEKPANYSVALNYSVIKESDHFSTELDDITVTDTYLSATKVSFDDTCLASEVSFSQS
Sequence of Androgen receptor (Homo sapiens) (P10275 whole entry, looked up): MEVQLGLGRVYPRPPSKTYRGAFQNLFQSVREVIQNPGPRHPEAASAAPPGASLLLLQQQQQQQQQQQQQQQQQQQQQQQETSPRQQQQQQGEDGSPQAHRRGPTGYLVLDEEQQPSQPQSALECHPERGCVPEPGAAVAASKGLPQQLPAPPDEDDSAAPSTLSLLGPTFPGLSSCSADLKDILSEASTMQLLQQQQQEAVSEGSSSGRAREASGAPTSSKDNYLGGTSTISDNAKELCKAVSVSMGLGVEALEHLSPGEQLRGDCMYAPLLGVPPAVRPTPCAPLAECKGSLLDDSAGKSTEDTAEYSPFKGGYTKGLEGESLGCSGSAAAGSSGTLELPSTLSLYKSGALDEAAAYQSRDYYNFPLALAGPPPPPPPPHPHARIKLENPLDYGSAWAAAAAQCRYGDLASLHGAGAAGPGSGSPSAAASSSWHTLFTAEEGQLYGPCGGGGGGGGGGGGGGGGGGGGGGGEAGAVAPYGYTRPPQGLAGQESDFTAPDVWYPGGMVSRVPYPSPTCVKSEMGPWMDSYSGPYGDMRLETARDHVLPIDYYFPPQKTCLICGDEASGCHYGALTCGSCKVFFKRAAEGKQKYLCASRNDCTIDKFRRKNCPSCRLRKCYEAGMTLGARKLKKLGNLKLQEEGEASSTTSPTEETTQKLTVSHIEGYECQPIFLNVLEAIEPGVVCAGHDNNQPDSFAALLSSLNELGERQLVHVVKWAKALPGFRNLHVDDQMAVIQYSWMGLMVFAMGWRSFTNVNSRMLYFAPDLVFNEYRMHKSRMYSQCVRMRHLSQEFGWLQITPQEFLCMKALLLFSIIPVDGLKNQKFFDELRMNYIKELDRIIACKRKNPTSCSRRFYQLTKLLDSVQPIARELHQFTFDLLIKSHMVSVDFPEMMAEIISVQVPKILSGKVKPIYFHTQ

Take `CC(C)(C)c1ccc(OCC2CO2)cc1` (stereo not drawn): the Potency result in assay [1], in assay [2], in assay [3], in [4], in assay [5] and in assay [6] was “inactive” each time. Moreover, the Potency entry in assay [7], in assay [8], in assay [9], in [11], in assay [12] and in assay [13] was “inactive” in each case. Further, the Potency result in [14], in assay [15] and in [18] was “inactive” throughout. For the same molecule, the molecule was called inactive in assay [10], in [16] and in [17].
Take `CCc1nn(C2CCCCC2)c2cc(C3(C#N)CCC(C(=O)O)CC3)ccc12` (stereo not drawn): the Potency result in assay [1], in assay [2], in [5], in assay [6], in assay [7] and in [8] was “inactive” in each case. Moreover, the Potency entry in [14], in assay [15] and in [18] was “inactive” throughout. Further, the figures for the Potency in assay [3] and in assay [19] were 13.7 µM (active) and 8.63 µM (active), respectively. Also, the call in assay [10] and in assay [17] was inactive.
Regarding `CC(C)(C)c1cc(O)c(C(C)(C)C)cc1O`, the Potency in assay [1] is 30.6 µM (active); in [3] it was 30.6 µM (active); in [4] it was 54.5 µM (active); in assay [8], 61.1 µM (active). Besides, the Potency entry in assay [2], in [20], in assay [5], in [6], in [7] and in assay [14] was “inactive” throughout. In addition, the Potency result in [15] and in assay [18] was “inactive” throughout. Further, the molecule was classed as inactive in [10] and in [16].
Take `Oc1ccc(O)c2c(O)cccc12`: the Potency result in assay [1], in [2], in assay [3], in assay [19], in assay [5] and in assay [6] was “inactive” throughout. The Potency result in [7], in assay [8], in assay [9], in assay [12], in assay [13] and in assay [15] was “inactive” each time. Besides, the Potency entry in assay [18] was “inactive”. The result in assay [16] and in [17] was inactive.
On to `CC(C)(Oc1ccc(Cl)cc1)C(=O)OCCCOC(=O)C(C)(C)Oc1ccc(Cl)cc1`, for which the Potency entry in assay [1], in assay [2], in assay [3], in [4], in assay [20] and in [5] was “inactive” throughout. For the same molecule, the Potency entry in assay [6], in assay [7], in assay [9], in assay [11], in assay [12] and in [13] was “inactive” in each case. The Potency entry in assay [14], in assay [15] and in assay [18] was “inactive” in each case. Also, the Potency in assay [8] is 29.8 µM (active). For the same molecule, the molecule was called inactive in [10], in assay [16] and in [17].
With `OC(CCN1CCCCC1)(c1ccccc1)C1CCCCC1` (stereo not drawn), in [1], the Potency was 8.41 µM (active). In addition, the Potency result in [2], in [3], in assay [4], in assay [19], in assay [6] and in assay [7] was “inactive” each time. Further, the Potency entry in assay [9], in assay [11], in assay [12], in [13], in assay [14] and in assay [15] was “inactive” in each case. Further, the molecule was classed as inactive in [10].

The values are drawn from PubChem BioAssay (Tox21).
